Compounds with a hit are over-represented: about 19% of the library has one in this group of screens.
HT1080-NT tox – qHTS for induction of synthetic lethality in tumor cells producing 2HG: qHTS for the HT-1080-NT fibrosarcoma cell line. HT-1080-NT fibrosarcoma viability, CellTiter-Glo ATP luminescence, 48 h. Potency, µM (series often up to 46.1 µM), inactives show top-dose activity, negative = less viability, actives largely listed as cytotoxic. 360,000 compounds, 1.6% hits;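 note: NT is the 2HG producing partner of a matched IDH1 knockdown line; 0% = DMSO-treated cells and -100% = media-only wells without cells; nearly all actives have a fitted effect of over 55% in size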
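HT-1080-NT; 750 cells/well; 5% FBS RPMI; 48 h compound, 37 degrees C; CellTiter-Glo luminescence; curve fitting and curve-class assignment.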
DT40 TDP1 CPT – qHTS for Inhibitors of human tyrosyl-DNA phosphodiesterase 1 (TDP1): qHTS in cells in presence of CPT; chicken DT40 Tdp1-/-;hTDP1 cells + 20 nM CPT, ATP luminescence, 48 h; Potency, µM (doses to about 46.2 µM), without a hit: at the top dose activity change, negative = growth inhibition, usual class: inhibitors; 420,000 compounds, 12% hits; AID 686979, 2013; note: nearly all actives have a fitted effect of over 55% in size
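Chicken DT40 Tdp1-/- cells complemented with human TDP1, 400 cells/well, exposed to compounds plus 20 nM camptothecin for at least 48 h at 37 C; viability read as ATP content by CellTiter-Glo luminescence.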
TDP1 cell noCPT – qHTS for Inhibitors of human tyrosyl-DNA phosphodiesterase 1 (TDP1): qHTS in cells in absence of CPT; DT40 Tdp1-/- hTDP1 cells, no CPT, ATP luminescence, 48 h; Potency, µM (series often up to 46.2 µM), for the others: at the top dose activity change, negative = growth inhibition, usual class: inhibitors; 420,000 compounds, 15% hits; AID 686978, 2013; note: nearly all actives have a fitted effect of over 55% in size
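Growth kinetics read by CellTiter-Glo luminescence after ≥48 hr at 37 °C. Cells: DT40 Tdp1-/- stably carrying human TDP1, 400 per well, compound exposure in the absence of CPT (DMSO vehicle).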
KB-V1 MDR tox – qHTS assay for MDR1-selective chemotherapeutics: Primary screen using the drug-selected MDR subline cells KB-V1; KB-V1 MDR cells viability, CellTiter-Glo, 72 h; Potency, µM (top dose mostly 46.1 µM), usual class: cytotoxic; 400,000 compounds, 3.4% hits; note: nearly all actives have a fitted effect of over 60% in size
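qHTS viability screen in drug-selected KB-V1 MDR cells: 72 h compound treatment at 37 degrees C, ATP luminescence end point.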
KB-3-1 cytotox – qHTS assay for MDR1-selective chemotherapeutics: Primary screen using the parental adenocarcinoma cell KB-3-1 | KB-3-1 viability, CellTiter-Glo ATP luminescence, 72 h | Potency, µM (highest dose often 46.1 µM), hits mostly cytotoxic | 400,000 compounds, 1.4% hits; note: nearly all actives have a fitted effect of over 60% in size
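Parental KB-3-1 viability, qHTS format: 72 h compound exposure, 37 °C; CellTiter-Glo; media-only wells and DMSO plates as controls; concentration-effect fits on corrected data.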
HT1080 IDH1KD tx – qHTS for induction of synthetic lethality in tumor cells producing 2HG: qHTS for the HT-1080-IDH1KD cell line; Potency, µM (titrated, usually from 46.1 µM), without a hit: top-dose activity, negative = toxicity, hits mostly cytotoxic; HT-1080 IDH1 knockdown viability, ATP luminescence, 48 h; 360,000 compounds, 2% hits;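 note: 0% = DMSO wells and -100% = cell-free medium wells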
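Knockdown cells (IDH1KD HT-1080) received compounds 2 h after plating at 750 cells/well and were kept 48 h at 37 °C in 5% FBS RPMI. A CellTiter-Glo luminescence read gave % activity for curve fitting.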
* marks the source's active call; other numbers are inactive results; i = inactive; ? = inconclusive; . = no result shown; [ ] = dose if it differs, or a comment. Calls come from the whole dose curve; as a rule, active = well fitted curve in the direction sought with a large enough effect; inconclusive = small, poorly fitted or top-dose-only effect, or another doubt; inactive = no such curve, though single readings can be large; an effect the other way counts as inactive or inconclusive. Unless noted, % is set by controls: 0 for no effect and ±100 for the full control effect; potency is the fitted concentration of half-maximal effect.

SMILES | HT1080-NT tox | DT40 TDP1 CPT | TDP1 cell noCPT | KB-V1 MDR tox | KB-3-1 cytotox | HT1080 IDH1KD tx
c1ccc(C2(N3CCCCC3)CCCCC2)cc1 | 8% | 3% | -18% | i | i | -4%
N[C@H](CP(=O)(O)O)C(=O)O | . | 21% | -3% | . | . | .
Cc1cc(OCC(=O)N2CCCN(C)CC2)ccc1Cl | 11% | -2% | 0% | i | i | 8%
O=C(Cc1ccc([N+](=O)[O-])cc1)N1CCN(Cc2ccc3c(c2)OCO3)CC1 | 1% | 1% | -20% | ? | i | 4%
CCOC(=O)[C@]12Cc3cc(C)ccc3[C@H]1N(C1CCCCC1)C(=O)c1cc(OC)ccc12 | 2.9µM* | 1.2µM* | 1µM* | 4.1µM* | 3.3µM* | 3.3µM*
COC(=O)C1=C(c2ccc3ccccc3c2)C[C@@H]2CC[C@H]1N2C(=O)NCc1ccc(F)cc1 | ? | ? | 16µM* | i | ? | ?
Cn1cccc1/C=C1\C(=O)NC(=O)N(Cc2ccccc2Cl)C1=O | -29% | 5.8µM* | 4.6µM* | i | ? | -11%
O=c1ccc2cc(OC3OC(CO)C(O)C(O)C3O)c(O)cc2o1 (stereo unspecified) | . | ? | -2% | . | . | .
Oc1ccc(C2=CCNCC2)cc1O | . | . | . | i | i | .
Cc1nc(Cl)sc1C(=O)Nc1ccc2ccccc2c1 | -8% | 4% | -26% | i | i | -2%
O=[N+]([O-])c1ccc(Oc2ccc(N=C=S)cc2)cc1 | . | ? | 12µM* | . | . | .
C[C@@H]1CN([C@@H](C)CO)C(=O)CCCn2nncc2CO[C@@H]1CN(C)C(=O)Oc1cccc2ccccc12 | 3% | 0.52µM* | 0.58µM* | i | i | 3%
Cc1ccccc1NC(=O)Cc1nc(COC(=O)c2cc([N+](=O)[O-])ccc2N)cs1 | 2% | -2% | ? | ? | i | 6%
COC(=O)C1=CN(c2ccc(C(C)(C)C)cc2)C(N)=C(C#N)C1c1cccc([N+](=O)[O-])c1 (stereo unspecified) | 1% | ? | 23µM* | ? | i | -4%
C[C@H]1CCC/C=C/C2C[C@H](O)C[C@H]2[C@H](O)/C=C/C(=O)O1 (stereo partly specified) | . | 0.25µM* | 0.35µM* | . | . | .
Cc1ccc(-n2c(C)nc3ccccc3c2=O)cc1C | -1% | ? | 15µM* | i | i | -2%
CCOC(=O)c1c(NC(NC(=O)CF)C(Cl)(Cl)Cl)sc2c1CCCC2 (stereo unspecified) | -8% | 13µM* | ? | i | i | -10%
Cc1cc(C)c2c(c1)-c1cc(C)nn1C(c1cccnc1)N2 (stereo unspecified) | -8% | 1% | -1% | i | i | -14%
Cc1ccc(S(=O)(=O)N2CCN(C(=O)COC(=O)Cc3ccccc3)CC2)c(C)c1 | 18% | -19% | ? | i | i | 18%
CC1=C/C(=N\NC(=S)NCCc2ccccc2)CC(C)(C)C1 | 6% | ? | ? | i | i | 1%
C[C@H]1CN([C@@H](C)CO)C(=O)CCCn2nncc2CO[C@H]1CN(C)C(=O)Oc1ccc2ccccc2c1 | 9% | 16µM* | 9.2µM* | i | i | -3%

Compound activity (PubChem)
